Compound activity deposited in PubChem by National Center for Advancing Translational Sciences (NCATS).
Giardia FBPA inh-1: Giardia lamblia aldolase inhibition; A8B2U2; purified Giardia FBPA; Potency, µM (highest dose often 59.6 µM), for the others: at the top dose activity, negative = inhibition, hits mostly inhibitors; 290,000 compounds, 0.71% hits; AID 2451; also: nearly all actives have a fitted effect of over 55% in size
Target sequence (A8B2U2 whole entry, looked up): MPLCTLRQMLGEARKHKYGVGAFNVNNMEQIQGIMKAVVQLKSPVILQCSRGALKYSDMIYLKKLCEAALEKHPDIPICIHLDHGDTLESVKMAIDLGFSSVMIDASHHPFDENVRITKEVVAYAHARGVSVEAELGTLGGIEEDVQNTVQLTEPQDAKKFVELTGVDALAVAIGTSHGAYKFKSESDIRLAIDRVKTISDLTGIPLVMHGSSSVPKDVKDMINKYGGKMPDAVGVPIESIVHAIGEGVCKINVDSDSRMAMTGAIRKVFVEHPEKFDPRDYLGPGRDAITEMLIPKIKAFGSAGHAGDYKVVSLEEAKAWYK
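Giardia FBPA (40 nM reagent) was preincubated 10 min at RT with compound (up to 57.5 uM final), then substrate plus GAPDH/TPI/NAD/arsenate coupling system with diaphorase/resazurin was added; resorufin fluorescence (525/598 nm) was read after 20 min.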
Tb PYK inh: inhibitors of Trypanosoma brucei pyruvate kinase; Q57TT1; TbPYK enzyme, Kinase-Glo Plus ATP luminescence, 45 min; 410,000 compounds, 0.12% hits; Potency, µM (top dose mostly 76.8 µM), for the others: top-dose activity, negative = inhibition, most hits filed as inhibitors; also: nearly all actives have a fitted effect of over 50% in size
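T. brucei PYK with substrate was exposed to pin-transferred compounds across a concentration series, then started with 130 uM ADP (final). After 45 min at room temperature, Kinase-Glo Plus luminescence was read, normalized and curve-fitted.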
LmPK inhibitor: LmPK (Leishmania mexicana) enzyme inhibition. Q27686. purified LmPK, Kinase-Glo ATP luminescence, 1 h. Potency, µM (series often up to 57.5 µM), for inactives: at the top dose activity change, negative = inhibition, hits mostly inhibitors. 290,000 compounds, 0.37% hits. AID 1721
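Purified LmPK (0.1 nM) with 0.5 mM PEP and 0.1 mM ADP in imidazole buffer pH 7.2 with MgCl2/KCl, 1 h at room temperature. ATP formed was read by luciferase luminescence and normalized to no-enzyme and uninhibited controls.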
RE007 growth inh: less growth of the S. pombe RE007 Vpr strain; S. pombe RE007 Vpr strain, BacTiter-Glo ATP luminescence, 24 h; Potency, µM (series often up to 92.2 µM), without a hit: at the highest dose activity change, negative = less growth, hits mostly inhibitors; 360,000 compounds, 0.21% hits; AID 651644; active = well fitted falling curve with a large enough effect; inconclusive = small, poorly fitted or top-dose-only effect; inactive = no such curve, though single readings can be large or run the other way; also: nearly all actives have a fitted effect of over 50% in size
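Fission yeast RE007 carrying one integrated HIV-1 vpr copy, seeded at OD 0.01 in PMG+AL medium with 23 nL pinned compound. Grown 24 h at 30 degrees; viability read by BacTiter-Glo luminescence after 5 min.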
Sm TGR inh: inhibitors of Schistosoma mansoni thioredoxin glutathione reductase | Q962Y6 | purified TGR, DTNB reduction, TNB absorbance 405 nm | Potency, µM (titrated, usually from 114 µM), inactives show at the top dose activity change, negative = inhibition, hits mostly inhibitors | 360,000 compounds, 3% hits | AID 485364; also: nearly all actives have a fitted effect of over 60% in size
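Kinetic colorimetric format: TGR-catalysed, NADPH-driven DTNB reduction monitored via TNB absorbance. Enzyme dispensed at 20 nM; compound exposure 15 min at room temperature before reaction start.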
Giardia growth: blocks growth of Giardia lamblia trophozoites; shares compounds with Giardia FBPA inh-1; Giardia lamblia trophozoite growth inhibition; Potency, µM (series often up to 57.5 µM), for inactives: at the highest dose activity change, negative = inhibition, usual class: inhibitors; 1,500 compounds, 5% hits; AID 2785;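 also: trophozoites exposed to compound for 48 h at 37 °C; nearly all actives have a fitted effect of over 70% in size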
Mammalian tox: counter-screen for Giardia aldolase inhibitors: mammalian cell toxicity; shares compounds with Giardia FBPA inh-1; mammalian cell viability counter-screen, qHTS; Potency, µM (titrated, usually from 57.5 µM), for the others: at the highest dose viability change, negative = toxicity, hits mostly inhibitors; 1,500 compounds, 4% hits; AID 2786;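 also: Chinese hamster ovary cells used as mammalian cytotoxicity surrogate; viability measured as cellular ATP by luminescence; compound exposure lasted 48 h before reading; nearly all actives have a fitted effect of over 60% in size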
Giardia FBPA inh-2: confirmation of Giardia fructose-bisphosphate aldolase inhibitors. shares compounds with Giardia FBPA inh-1. purified Giardia aldolase enzyme activity, qHTS. Potency, µM (highest dose often 57.5 µM), for inactives: at the highest dose activity change, negative = inhibition, most hits filed as inhibitors. 1,500 compounds, 5% hits; also: nearly all actives have a fitted effect of over 45% in size
Rabbit FBPA inh: rabbit FBP aldolase inhibition by Giardia aldolase hits | shares compounds with Giardia FBPA inh-1 | Rabbit muscle FBPA enzyme inhibition, selectivity counter-screen | Potency, µM (doses to about 57.5 µM), inactives show top-dose activity, negative = inhibition, usual class: inhibitors | 1,500 compounds, 4% hits | AID 2794; also: nearly all actives have a fitted effect of over 60% in size
GAPDH counter: GAPDH inhibition flagged for Giardia aldolase hits; GAPDH coupling enzyme counterscreen, biochemical, qHTS; 1,500 compounds, 6% hits; shares compounds with Giardia FBPA inh-1; Potency, µM (top dose mostly 57.5 µM), inactives show at the highest dose activity change, negative = inhibition, hits mostly inhibitors; also: nearly all actives have a fitted effect of over 55% in size
Active calls of the source: *; u = inconclusive; x = not tested or not shown; [ ] = dose if it differs, or a comment. In the library only some 3.3% were active in any assay of this set; here they are far more common. Unless noted, calls follow the shape of the dose curve; as a rule, active = well fitted curve in the direction sought with a large enough effect; inconclusive = small, poorly fitted or top-dose-only effect, or another doubt; inactive = no such curve, though single readings can be large; an effect the other way counts as inactive or inconclusive. % is scaled to controls: 0 for no effect and ±100 for the full control effect; potency is read from the fitted curve at half-maximal effect.

SMILES | Giardia FBPA inh-1 | Tb PYK inh | LmPK inhibitor | RE007 growth inh | Sm TGR inh | Giardia growth | Mammalian tox | Giardia FBPA inh-2 | Rabbit FBPA inh | GAPDH counter
COc1ccc(C(=O)N2CCn3c2nc2ccccc23)cc1 | 1% | -6% | -16% | 0% | 7%[57.1 µM] | x | x | x | x | x
O=P(O)(O)CP(=O)(O)O | 6.3µM* | -6% | 5% | x | 7% | 119% | 9% | 24% | 2% | 15%
O=[N+]([O-])c1ccc2c(c1)C(N1CCOCC1)/C(=C/COc1ccc3ccccc3c1Br)O2 (configuration not stated) | -7% | -7% | -4% | -17% | -15% | x | x | x | x | x
C=C1C(=O)[C@]23C[C@H]1CCC2[C@]1(C)CCC[C@@](C)(C(=O)O)C1C[C@@H]3O (some centres not stated) | x | -2% | x | u | x | x | x | x | x | x
O=[N+]([O-])c1cc2c(cc1CN1CCN(CCOCCO)CC1)OCO2 | 10µM* | -5% | -6% | 0% | u | -3%[10.4 µM] | 9% | -18% | 5% | 2%
Cn1ncnc2c(=O)n(C)c(=O)nc1-2 | 0.5µM* | -3% | -1% | -25% | -32% | 13µM* | 8.9µM* | 3.2µM* | 4.5µM* | 2.5µM*
O=C(O)c1[nH]c2ccc(Br)cc2c1CCN1C(=O)c2cccc([N+](=O)[O-])c2C1=O | 20% | -1% | 4% | 11% | u | x | x | x | x | x
CCN1C(=O)/C(=C\c2ccco2)C(C(=O)OC)=C1C | 1% | -7% | 6% | -20% | -3% | x | x | x | x | x
CC1=CC(=O)NP(=O)(Oc2ccc3ccccc3c2)N1 (configuration not stated) | 16µM* | u | -7% | -23% | u | u | 10% | -17% | 7% | 12%
Cc1ccc(OCC(=O)N/N=C/c2ccco2)cc1 | 3% | -10% | -2% | 25% | -14% | x | x | x | x | x
C/C(CCC1CC(C)(C)OC1=O)=N\NC(N)=S (configuration not stated) | 18µM* | 7% | -5% | -25% | 3% | 43% | -12% | 7% | 4% | 6%
CC(=O)Nc1ccc(-c2ccnc3c2CC(C(=O)Nc2ccccc2)O3)cc1 (configuration not stated) | x | 1% | x | -10%[18.4 µM] | x | x | x | x | x | x
CCC(C)N(C)C1CCN(C(=S)Nc2cccc(SC)c2)CC1 (configuration not stated) | 10µM* | -2% | 0% | -7% | -19% | 8%[38.3 µM] | -18% | -4% | -4% | -3%
O=C(Nc1nnc(C2=COCCO2)o1)c1ccc(S(=O)(=O)N2CCCC2)cc1 | 3.5µM* | 2% | 1%[11.5 µM] | 6% | -1% | 25%[38.3 µM] | -4% | -6% | -3% | 2%
Cc1ccc(NS(=O)(=O)c2cc(-c3cc(C)no3)ccc2C(C)C)nc1 | 20µM* | -4% | -3% | -4% | -15% | -4% | 9% | u | u | u
Clc1cccc(CN2CCN(Cc3ccco3)CC2)c1 | 14µM* | 8% | -3% | 3% | -5% | -17% | -9% | -1% | -3% | 2%
COc1cc2c(cc1OC)C(c1ccco1)CC(=O)N2 (configuration not stated) | -1% | 1% | -1% | 6% | 8% | x | x | x | x | x
c1ccc(CN=C2NN=C(c3ccccc3)CS2)cc1 | 2% | -12% | -13% | -10% | -17% | x | x | x | x | x
